Records with an inconclusive call do not appear. Calls of active or inactive are those of the source. Unless noted, the call rests on the fitted dose curve; in most records, active means well fitted curve in the direction sought with a large enough effect; inconclusive means small, poorly fitted or top-dose-only effect, or another doubt; inactive means no such curve, though single readings can be large; an effect the other way counts as inactive or inconclusive.

The target of experiment [1] is Cytochrome P450 3A4 (Homo sapiens) (UniProt P08684). The experiment in a line: qHTS Assay for Inhibitors and Substrates of Cytochrome P450 3A4 (AID 884). Further: on the % scale 0 is the no-effect control and ±100 the full control effect; nearly all actives have a fitted effect of over 50% in size. The essentials: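 20 nM human CYP3A4 with 25 uM Luciferin-PPXE (at KM) in 200 mM KPO4, preincubated 10 min with compound; NADPH regeneration started a 60 min RT reaction. Luciferin detected by luminescence, normalized to 57 uM ketoconazole as full inhibition.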
For orientation: qHTS replaces the single test concentration by a dilution series.

Experiment [2] in a line: Confirmation and Secondary Assay for Modulators of Hemoglobin Beta Chain Splicing at IVS2 705 locus (AID 930).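 Further: HeLa cells stably expressing the EGFP-705 splicing reporter; % of control where 0% means no effect.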 The essentials: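 Assay measures total GFP intensity per well in HeLa EGFP-705 cells after 2 days with compound; mis-splicing normally truncates EGFP, so fluorescence indicates corrected splicing.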
Experiment [3] is described as follows: qHTS Assay for Lipid Storage Modulators (AID 1519; calls by dose curve; on activity change, negative = inhibition: on the % scale 0 is the no-effect control and ±100 the full control effect). The note with it: Drosophila S3 cells, BODIPY lipid droplet/cell ratio, laser cytometry, cells loaded with oleic acid; for activity change, negative = inhibition: at 57.5 µM (top of the series). The essentials: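 Cells seeded at 5,000 per well were treated with compounds over a concentration series and loaded with oleic acid (400 uM, as added). Lipid droplet fluorescence (488 nm excitation, 500-530 nm channel) was read by laser-scanning cytometry and normalized to 20 uM Triacsin C.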

For experiment [4], the target named is ATP-dependent 6-phosphofructokinase (Trypanosoma brucei brucei) (UniProt O15648). Kind of experiment: qHTS Assay to Find Inhibitors of T. brucei phosphofructokinase: hit validation (AID 492961).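 Further: luminescence reports ADP formed as PFK phosphorylates fructose-6-phosphate with ATP; on the % scale 0 is the no-effect control and ±100 the full control effect.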 Put shortly: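 Measures ADP output of PFK (1.25 nM) at 0.1 mM ATP, 0.5 mM F6P, pH 8.0 TEA buffer with 5 mM MgCl2. No-enzyme wells define full inhibition; uninhibited enzyme wells define zero.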

In experiment [5] the target is Ubiquitin carboxyl-terminal hydrolase 1 (Homo sapiens) (UniProt O94782). Kind of experiment: Inhibitors of USP1/UAF1: Pilot qHTS (AID 504865).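 Further: rhodamine fluorescence freed from ubiquitin-rhodamine substrate followed over time; top concentration of the series differs between compounds; on the % scale 0 is the no-effect control and ±100 the full control effect; nearly all actives have a fitted effect of over 35% in size.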 The essentials:
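Kinetic fluorescence assay: 1nM USP1/UAF1, 15 min compound preincubation, then 150nM Ub-Rho; 480/540 nm.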

In experiment [6] the target is Luciferin 4-monooxygenase (Photinus pyralis) (UniProt P08659). The experiment in a line: Biochemical firefly luciferase enzyme assay for NPC (AID 624030).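 Further: purified P. pyralis luciferase at 10 nM with luciferin and ATP substrate; 0% = DMSO and -100% = full luciferase inhibition by PTC124 control; nearly all actives have a fitted effect of over 70% in size.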 Put shortly:
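Direct inhibition of firefly luciferase enzyme (10 nM final, 50 mM Tris Acetate) assessed by luminescence within 5 minutes. Percent activity scaled between DMSO and PTC124 positive control, with concentration-effect curves classified by fit quality and response.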

Experiment [7] in a line: S16 Schwann cell viability assay (CellTiter-Glo assay) (AID 624031).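 Further: native untransfected S16 rat Schwann cells; cellular ATP luminescence as a viability measure; plate controls were DMSO-treated cells for no effect and cell-free wells for full effect; nearly all actives have a fitted effect of over 70% in size.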 Put shortly: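 Concentration-effect curves come from CellTiter-Glo luminescence of S16 rat Schwann cells after 24 h compound exposure. Each reading was normalized to DMSO wells (0%) and wells without cells, and curves were ranked by r2 and response magnitude.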
Experiment [8] in a line: S16 Schwann cell PMP22 intronic element firefly luciferase assay (AID 624032).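 Further: plate controls were DMSO for no effect and PTC124 positive control mean for full effect; nearly all actives have a fitted effect of over 30% in size.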 The essentials: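 Luciferase reporter of PMP22 intronic-element expression in stably transfected S16 rat Schwann cells, read by ONE-Glo luminescence after 24 h compound exposure at 37 C. Activity scaled between DMSO (0%) and positive-control PTC124; concentration-effect curves quality-classified.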

The nature of experiment [9]: S16 Schwann cell PMP22 intronic element beta-lactamase assay (AID 624044; calls by dose curve;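 further: 0% = DMSO and -100% = potassium clavulanate positive control; nearly all actives have a fitted effect of over 15% in size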). Put shortly: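 Rat S16 Schwann cells with beta-Lac driven by a PMP22 intronic element, compound-treated 24 h at 37 °C. LiveBLAzer FRET B/G read: 460 nm normalized to potassium clavulanate vs DMSO; 535 nm FRET as viability; concentration-effect curves classified.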
Another experiment has as its system 7G8. Kind of experiment: qHTS profiling for inhibitors of Plasmodium falciparum proliferation (AID 504749). Further: nearly all actives have a fitted effect of over 60% in size. Further: potency means the concentration at half of the fitted maximal effect. The note with it: P. falciparum in erythrocytes, SYBR Green DNA, 72 h; series mostly up to 12.8 µM. The essentials:
(§1)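 Three-day growth assay of blood-stage parasites in erythrocytes (0.3% parasitemia, 2.5% hematocrit) at 37 C, 5% CO2, quantified by SYBR Green DNA staining after overnight detergent lysis.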

In another experiment the test system is CP191. Described as above. The note with it: P. falciparum in erythrocytes, SYBR Green DNA, 72 h; series mostly up to 12.8 µM. Put shortly:
as §1

The test system of a further experiment is CP192. The description is as above. The note with it: P. falciparum in erythrocytes, SYBR Green DNA, 72 h; series mostly up to 12.8 µM. Put shortly:
as §1

The test system of another experiment is CP194. The description is as above. As to conditions: P. falciparum in erythrocytes, SYBR Green DNA, 72 h; series mostly up to 12.8 µM. The essentials: as §1
The test system of a further experiment is CP201. The experiment is described as above. The note with it: P. falciparum in erythrocytes, SYBR Green DNA, 72 h; series mostly up to 12.8 µM. Put shortly:
as §1

For a further experiment, the system named is CP203. The experiment is described as above. As to conditions: P. falciparum in erythrocytes, SYBR Green DNA, 72 h; series mostly up to 12.8 µM. Put shortly:
as §1

A further experiment has as its system CP211. The experiment is described as above. As to conditions: P. falciparum in erythrocytes, SYBR Green DNA, 72 h; series mostly up to 12.8 µM. Put shortly:
as §1

For the next experiment, the system named is CP217. Described as above. As to conditions: P. falciparum in erythrocytes, SYBR Green DNA, 72 h; series mostly up to 12.8 µM. The essentials:
as §1

For another experiment, the system named is CP262. The experiment is described as above. The note with it: P. falciparum in erythrocytes, SYBR Green DNA, 72 h; series mostly up to 12.8 µM. The essentials: as §1
The subject of a further experiment is CP266. Described as above. As to conditions: P. falciparum in erythrocytes, SYBR Green DNA, 72 h; series mostly up to 12.8 µM. Put shortly:
as §1

The test system of a further experiment is CP268. Described as above. The note with it: P. falciparum in erythrocytes, SYBR Green DNA, 72 h; series mostly up to 12.8 µM. Put shortly:
as §1

The test system of another experiment is CP269. The description is as above. The note with it: P. falciparum in erythrocytes, SYBR Green DNA, 72 h; series mostly up to 12.8 µM. Put shortly: as §1
Another experiment relates to CP291. The description is as above. As to conditions: P. falciparum in erythrocytes, SYBR Green DNA, 72 h; series mostly up to 12.8 µM. Put shortly:
as §1

The subject of another experiment is CP297. The description is as above. As to conditions: P. falciparum in erythrocytes, SYBR Green DNA, 72 h; series mostly up to 12.8 µM. The essentials: as §1
A further experiment concerns CP305. The description is as above. The note with it: P. falciparum in erythrocytes, SYBR Green DNA, 72 h; series mostly up to 12.8 µM. The essentials: as §1
The next experiment concerns CP315. Described as above. As to conditions: P. falciparum in erythrocytes, SYBR Green DNA, 72 h; series mostly up to 12.8 µM. The essentials:
as §1

The subject of another experiment is CP325. The experiment is described as above. As to conditions: P. falciparum in erythrocytes, SYBR Green DNA, 72 h; series mostly up to 12.8 µM. Put shortly:
as §1

The subject of the next experiment is CP329. Described as above. As to conditions: P. falciparum in erythrocytes, SYBR Green DNA, 72 h; series mostly up to 12.8 µM. Put shortly:
as §1

The next experiment has as its system ICS. Described as above. The note with it: P. falciparum in erythrocytes, SYBR Green DNA, 72 h; series mostly up to 12.8 µM. Put shortly:
as §1

The next experiment has as its system TAB113. Described as above. The note with it: P. falciparum in erythrocytes, SYBR Green DNA, 72 h; series mostly up to 12.8 µM. Put shortly:
as §1

The next experiment relates to W2. The description is as above. The note with it: P. falciparum in erythrocytes, SYBR Green DNA, 72 h; series mostly up to 12.8 µM. The essentials:
as §1

Experiment [10] in a line: Confirmation and Secondary Assay for Modulators of Hemoglobin Beta Chain Splicing at IVS2 654 locus (AID 910).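 Further: HeLa cells stably carrying EGFP split by mutant beta-globin IVS2-654 intron; per-well total GFP intensity by laser scanning cytometry after 2-day treatment; % of control where 0% means no effect.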 The essentials: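 Readout: per-well total peak green fluorescence (488 nm ex, 500–520 nm em) from objects 5–250 µm, reflecting correct splicing of an EGFP-654 reporter. Compounds were applied for 2 days at 37 °C to overnight-plated HeLa EGFP-654 cells; controls were DMSO and 500 nM IVS2-654 PNA.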

Another experiment has as its system CP215. Kind of experiment: qHTS profiling for inhibitors of Plasmodium falciparum proliferation (AID 504749). Further: nearly all actives have a fitted effect of over 60% in size. Further: potency means the concentration at half of the fitted maximal effect. As to conditions: P. falciparum in erythrocytes, SYBR Green DNA, 72 h; series mostly up to 12.8 µM. The essentials:
as §1

The test system of a further experiment is Dd2. The description is as above. The note with it: P. falciparum in erythrocytes, SYBR Green DNA, 72 h; series mostly up to 12.8 µM. The essentials: as §1
The subject of another experiment is PC15. The description is as above. The note with it: P. falciparum in erythrocytes, SYBR Green DNA, 72 h; series mostly up to 12.8 µM. The essentials: as §1
A further experiment relates to PC26. Described as above. The note with it: P. falciparum in erythrocytes, SYBR Green DNA, 72 h; series mostly up to 12.8 µM. Put shortly:
as §1

In experiment [11] the target is DNA dC->dU-editing enzyme APOBEC-3G (Homo sapiens) (UniProt Q9HC16). The experiment in a line: qHTS for inhibitors of Vif-A3G interactions: Validation (AID 588379). Further: 0% is about no effect. Put shortly: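 HeLa cells stably expressing Vif and A3G-eYFP, 700 cells/well, incubated overnight at 37 deg C, then exposed to compound overnight at 37 deg C. Inhibition of Vif-mediated degradation read as increased yellow fluorescence (Ex 488/Em 500-530) by laser-scanning cytometry.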

The mark [12] stands for this setting: measured here: cell count channel max response.
[13] abbreviates: measured here: lipid channel max response.

Chain of Cytochrome P450 3A4 (Homo sapiens) (P08684 whole entry, looked up): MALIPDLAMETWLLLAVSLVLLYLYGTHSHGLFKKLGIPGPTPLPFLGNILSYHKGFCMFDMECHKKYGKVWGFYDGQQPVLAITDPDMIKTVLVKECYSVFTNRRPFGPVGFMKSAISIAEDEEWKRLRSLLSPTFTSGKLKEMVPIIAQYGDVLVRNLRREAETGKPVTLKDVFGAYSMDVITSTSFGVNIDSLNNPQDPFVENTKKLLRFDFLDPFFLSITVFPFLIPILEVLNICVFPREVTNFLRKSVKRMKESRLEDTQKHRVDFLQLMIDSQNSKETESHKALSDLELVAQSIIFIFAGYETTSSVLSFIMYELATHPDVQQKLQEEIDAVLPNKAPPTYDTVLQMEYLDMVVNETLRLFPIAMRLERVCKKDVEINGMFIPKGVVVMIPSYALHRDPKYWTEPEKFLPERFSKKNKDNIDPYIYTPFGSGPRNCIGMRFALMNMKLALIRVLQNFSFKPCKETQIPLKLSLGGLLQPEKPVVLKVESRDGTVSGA
Chain of ATP-dependent 6-phosphofructokinase (Trypanosoma brucei brucei) (O15648 whole entry, looked up): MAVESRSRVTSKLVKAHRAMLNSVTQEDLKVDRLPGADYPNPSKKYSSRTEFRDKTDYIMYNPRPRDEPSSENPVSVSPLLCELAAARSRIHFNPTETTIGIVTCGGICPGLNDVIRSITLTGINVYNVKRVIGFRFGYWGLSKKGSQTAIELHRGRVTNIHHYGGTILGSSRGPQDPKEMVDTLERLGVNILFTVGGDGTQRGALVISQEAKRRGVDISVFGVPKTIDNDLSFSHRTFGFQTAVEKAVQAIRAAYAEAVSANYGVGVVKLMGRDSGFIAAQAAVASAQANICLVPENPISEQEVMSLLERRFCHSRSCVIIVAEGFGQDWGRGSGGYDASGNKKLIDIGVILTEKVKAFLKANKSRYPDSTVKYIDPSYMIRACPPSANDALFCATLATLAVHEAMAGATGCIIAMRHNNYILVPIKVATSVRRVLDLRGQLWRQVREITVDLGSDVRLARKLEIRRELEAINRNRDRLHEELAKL
Chain of Ubiquitin carboxyl-terminal hydrolase 1 (Homo sapiens) (O94782 whole entry, looked up): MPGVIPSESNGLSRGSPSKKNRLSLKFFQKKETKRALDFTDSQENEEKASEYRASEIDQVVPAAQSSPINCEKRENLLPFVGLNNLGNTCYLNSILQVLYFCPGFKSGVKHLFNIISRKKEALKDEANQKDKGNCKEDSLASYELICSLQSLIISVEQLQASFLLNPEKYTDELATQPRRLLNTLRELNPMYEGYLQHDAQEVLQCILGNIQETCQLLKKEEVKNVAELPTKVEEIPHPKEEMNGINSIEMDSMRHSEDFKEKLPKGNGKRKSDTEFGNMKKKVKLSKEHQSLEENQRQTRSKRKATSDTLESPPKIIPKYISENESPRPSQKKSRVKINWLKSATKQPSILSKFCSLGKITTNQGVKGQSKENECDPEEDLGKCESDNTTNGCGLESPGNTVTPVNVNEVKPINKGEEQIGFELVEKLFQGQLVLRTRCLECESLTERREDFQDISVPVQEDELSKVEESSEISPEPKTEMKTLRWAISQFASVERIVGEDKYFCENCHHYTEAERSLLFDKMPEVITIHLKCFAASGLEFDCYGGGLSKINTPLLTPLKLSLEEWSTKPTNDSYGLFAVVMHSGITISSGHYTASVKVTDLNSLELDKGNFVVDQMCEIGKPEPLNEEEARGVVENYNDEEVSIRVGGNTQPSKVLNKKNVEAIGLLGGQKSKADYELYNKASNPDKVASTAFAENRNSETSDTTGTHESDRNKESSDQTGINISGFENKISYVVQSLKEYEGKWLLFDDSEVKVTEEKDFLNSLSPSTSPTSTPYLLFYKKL
Chain of Luciferin 4-monooxygenase (Photinus pyralis) (P08659 whole entry, looked up): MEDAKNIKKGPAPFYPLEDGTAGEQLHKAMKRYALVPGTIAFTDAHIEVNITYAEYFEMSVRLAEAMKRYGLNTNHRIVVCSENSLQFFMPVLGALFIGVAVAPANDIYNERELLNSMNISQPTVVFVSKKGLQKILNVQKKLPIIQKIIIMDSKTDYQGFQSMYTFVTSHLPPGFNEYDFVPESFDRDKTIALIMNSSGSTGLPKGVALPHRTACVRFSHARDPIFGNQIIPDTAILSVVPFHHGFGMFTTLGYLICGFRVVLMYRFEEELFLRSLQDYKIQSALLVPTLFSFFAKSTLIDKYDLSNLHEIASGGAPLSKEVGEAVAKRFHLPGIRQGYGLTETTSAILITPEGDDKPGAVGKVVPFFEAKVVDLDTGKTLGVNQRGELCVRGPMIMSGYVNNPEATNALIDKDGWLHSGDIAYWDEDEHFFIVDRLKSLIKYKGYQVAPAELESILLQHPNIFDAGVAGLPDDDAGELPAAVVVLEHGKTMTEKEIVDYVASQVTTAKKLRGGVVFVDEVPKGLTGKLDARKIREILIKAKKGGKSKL
Chain of DNA dC->dU-editing enzyme APOBEC-3G (Homo sapiens) (Q9HC16 whole entry, looked up): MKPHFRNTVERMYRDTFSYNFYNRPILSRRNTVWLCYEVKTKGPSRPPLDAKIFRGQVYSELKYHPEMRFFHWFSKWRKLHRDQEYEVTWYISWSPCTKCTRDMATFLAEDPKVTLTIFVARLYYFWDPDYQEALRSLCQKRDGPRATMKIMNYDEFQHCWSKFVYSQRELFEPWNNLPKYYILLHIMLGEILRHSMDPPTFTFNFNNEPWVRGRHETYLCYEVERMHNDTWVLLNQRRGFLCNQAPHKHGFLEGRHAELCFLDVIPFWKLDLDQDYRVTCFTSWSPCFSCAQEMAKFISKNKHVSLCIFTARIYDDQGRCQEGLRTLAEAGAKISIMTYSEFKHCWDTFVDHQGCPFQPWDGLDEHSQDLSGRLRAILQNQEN

Take `COC1OC(CO)C(OC2OC(C(=O)O)C(OC3OC(COS(=O)(=O)O)C(OC4OC(C(=O)O)C(OC5OC(CO)C(OC6OC(C(=O)O)C(OC7OC(COS(=O)(=O)O)C(OC8OC(C(=O)O)=C[C@H](O)C8OS(=O)(=O)O)C(O)C7NC(C)=O)[C@@H](O)C6O)C(O)C5NC(C)=O)[C@@H](O)C4O)C(O)C3NC(C)=O)[C@@H](O)C2O)C(O)C1NC(C)=O` (stereo partly specified): the Potency entry in experiment [1], in [2], in experiment [5], in [6], in [8] and in experiment [9] was “inactive” each time. In addition, the Potency result in the experiment with CP192, in the experiment with CP194, in the experiment on CP201, in the experiment with CP203, in the experiment on CP211 and in the experiment on CP262 was “inactive” in each case. Besides, the Potency result in the experiment with CP266, with CP268, in the experiment with CP269, in the experiment on CP291, in the experiment on CP297 and in the experiment with CP305 was “inactive” each time. Also, the Potency result in the experiment on CP315, in the experiment on CP325 and with CP329 was “inactive” throughout. The activity change, negative = inhibition in experiment [3] was 0.455% (inactive). The max response in experiment [3] (setting [12]) was -2.95%; in [3] (setting [13]), -0.316%. Moreover, the molecule was classed as inactive in [4] and in experiment [7]. Further, the Potency with 7G8 was 7.08 µM (active); in the experiment on CP191, 11.2 µM (active); with CP217 it was 10 µM (active); in the experiment with ICS it was 12.6 µM (active); with TAB113, 14.1 µM (active); in the experiment with W2, 6.75 µM (active).
`COC1CC(O[C@H]2/C(C)=C/CC3CC(C[C@]4(CCC(C)C(C5CCCCC5)O4)O3)OC(=O)[C@H]3C=C(C)/C(=N/O)C4OC/C(=C\C=C\[C@@H]2C)[C@@]43O)OC(C)C1O` (stereo partly specified): the Potency entry in experiment [1], in [10], in experiment [2], in experiment [6], in experiment [8] and in experiment [9] was “inactive” throughout. Also, the Potency result with CP192, with CP194, in the experiment with CP201, with CP203, with CP211 and with CP215 was “inactive” each time. Moreover, the Potency result in the experiment on CP262, in the experiment with CP266, in the experiment on CP268, with CP269, in the experiment with CP291 and in the experiment with CP305 was “inactive” throughout. Besides, the Potency entry in the experiment with CP315, in the experiment on CP325, with CP329, with Dd2, in the experiment on PC15 and in the experiment with PC26 was “inactive” each time. For the same molecule, in [3], the activity change, negative = inhibition is -12.3% (inactive). For the same molecule, the results for the max response in experiment [3] (setting [12]) and in experiment [3] (setting [13]) were 13.8% and -0.335%, respectively. The molecule was called inactive in experiment [4] and in [7]. Moreover, the Potency in the experiment with 7G8 was 12.6 µM (active); in the experiment on CP191, 10 µM (active); in the experiment with ICS, 12.6 µM (active); in the experiment with W2, 13.5 µM (active).
As to `C=C1CC/C=C(\C)CC[C@@H]2[C@@H]1CC2(C)C`, the Potency result in experiment [1] and in experiment [5] was “inactive” throughout. Besides, the activity change, negative = inhibition in experiment [3] is -10.6% (inactive). Moreover, the values for the max response in experiment [3] (setting [12]) and in [3] (setting [13]) were -19.4% and -26.5%, respectively. For the same molecule, the molecule was called inactive in experiment [11].
